# PubChem BioAssay (NCATS)
# Where “and” joins values, the source holds several entries; their conditions need not be identical. Equal entries are not always repeated. Inconclusive results are not listed. A call without a number means that no potency is given here. Calls of active or inactive are those of the source. Unless noted, calls follow the shape of the dose curve; as a rule, active = well fitted curve in the direction sought with a large enough effect; inconclusive = small, poorly fitted or top-dose-only effect, or another doubt; inactive = no such curve, though single readings can be large; an effect the other way counts as inactive or inconclusive.
# Experiments:
# [1] = Cell Viability - HepG2 (AID 433; calls by dose curve;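 also: potency is read from the fitted curve at half-maximal effect; cells exposed to compound for 40 hours; potency for ATP loss meaning cytotoxicity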); conditions: qHTS
# How it was run: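 Cytotoxicity read as ATP loss (CellTiter-Glo luminescence) after 40 hr compound exposure of HepG2, 1500 cells/well, 37 °C. AC50 by Hill equation; 0% set by DMSO, 100% inhibition by 100 uM tamoxifen.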
# [2] = Cell Viability - Mesenchymal (AID 546); conditions: mesenchymal cells viability, qHTS; activity change, negative = cytotoxicity: at 91.7 µM (top of the series);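 also: cells exposed to compound for 40 hours before reading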
# How it was run: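 Normal human renal glomerulus-derived kidney mesenchymal cells, 1000 per well in complete medium, were treated with compounds for 40 hr at 37 °C. Viability was read as intracellular ATP by CellTiter-Glo luminescence; AC50 values came from Hill-equation fits of qHTS concentration-response data.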
# [3] = Cell Viability - LYMP2-013 (AID 970); conditions: LYMP2-013 lymphoblastoid cells viability; series mostly up to 92.2 µM; also: nearly all actives have a fitted effect of over 55% in size; also: potency is read from the fitted curve at half-maximal effect
# How it was run: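 Human lymphoblastoid LYMP2-013 cells, 2500/well, treated 24 h at 37 C in complete medium; viability as intracellular ATP by CellTiter-Glo luminescence after 30 min. AC50 from Hill fits of qHTS concentration-response.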
# [4] = Cell Viability - LYMP2-017 (AID 972); conditions: LYMP2-017 lymphoblastoid cell viability; series mostly up to 92.2 µM; also: potency is read from the fitted curve at half-maximal effect; nearly all actives have a fitted effect of over 55% in size
# How it was run: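 LYMP2-017 human lymphoblastoid cells (2500/well) settled 5 hr at 37 C, then exposed to compound 24 hr at 37 C in complete medium. Viability taken as intracellular ATP by CellTiter-Glo luminescence after 30 min at RT; AC50 from Hill fits.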
# [5] = Cell Viability - LYMP2-025 (AID 976); conditions: LYMP2-025 lymphoblastoid cell viability; series mostly up to 92.2 µM
# How it was run: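 Human lymphoblastoid LYMP2-025 cells, 2500/well, exposed 24 h at 37 C in complete medium in 1536-well qHTS. Viability as cellular ATP by CellTiter-Glo luminescence; AC50 from Hill fits of concentration-response data.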
# [6] = Cell Viability - LYMP2-002 (AID 977); conditions: LYMP2-002 lymphoblastoid cell viability, qHTS; series mostly up to 92.2 µM
# How it was run: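 Luminescent ATP readout (CellTiter-Glo, 30 min room temperature) after 24 h compound exposure at 37 C of a human lymphoblastoid line, 2500 cells/well. AC50 values derived by standard Hill fitting of qHTS concentration-response data.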
# [7] = Cell Viability - LYMP2-020 (AID 986); conditions: series mostly up to 92.2 µM; also: nearly all actives have a fitted effect of over 55% in size; also: potency is read from the fitted curve at half-maximal effect
# How it was run: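 Human lymphoblastoid LYMP2-020 cells (2500/well) preincubated 5 h at 37 C, then treated 24 h at 37 C. Viability measured as intracellular ATP by CellTiter-Glo luminescence after 30 min at room temperature; AC50 from Hill fits.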
# [8] = Cell Viability - LYMP2-022 (AID 987); conditions: LYMP2-022 lymphoblastoid cell viability; series mostly up to 92.2 µM; also: potency is read from the fitted curve at half-maximal effect; nearly all actives have a fitted effect of over 55% in size
# How it was run: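 LYMP2-022 lymphoblastoid cells (2500/well, complete medium) were treated with compounds for 24 hours at 37 C; intracellular ATP was then read by CellTiter-Glo luminescence after 30 min at room temperature. AC50 values were derived from Hill-equation fits.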
# [9] = Cell Viability - LYMP2-024 (AID 988); conditions: LYMP2-024 lymphoblastoid cell viability; series mostly up to 92.2 µM; also: nearly all actives have a fitted effect of over 60% in size; also: potency is read from the fitted curve at half-maximal effect
# How it was run: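 Human lymphoblastoid LYMP2-024 cells (2500/well) rested 5 hr, then treated with compound for 24 hr at 37 C in complete medium. Viability was measured as intracellular ATP by CellTiter-Glo luminescence. AC50 values came from Hill-equation fits.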
# [10] = qHTS assay for small molecule antagonists of retinoid X receptor alpha signaling (AID 588546; active = well fitted inhibition curve with a large enough effect in the signal ratio, with a control signal flat, not every such curve was filed as active; the % refers to the signal ratio;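 also: cells stimulated with 9-cis-retinoic acid as agonist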); conditions: HEK293T RXRa-UAS-bla, beta-lactamase ratio, antagonist mode; measured here: W530 green channel, cytotoxicity proxy
# How it was run: (§1)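 Beta-lactamase reporter inhibition, read as CCF4 fluorescence ratio (ex 405, em 460/530 nm) after 2 h at RT. HEK293T UAS-bla cells, 2500/well, were stimulated with 9-cis-RA at 500 or 100 nM final alongside test compound for 18 h at 37 C.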
# [11] = biological target: Retinoic acid receptor RXR-alpha (Homo sapiens) (UniProt P19793); test: as above; conditions: HEK293T RXRa-UAS-bla, beta-lactamase ratio, antagonist mode
# Chain of Retinoic acid receptor RXR-alpha (Homo sapiens) (P19793 whole entry, looked up): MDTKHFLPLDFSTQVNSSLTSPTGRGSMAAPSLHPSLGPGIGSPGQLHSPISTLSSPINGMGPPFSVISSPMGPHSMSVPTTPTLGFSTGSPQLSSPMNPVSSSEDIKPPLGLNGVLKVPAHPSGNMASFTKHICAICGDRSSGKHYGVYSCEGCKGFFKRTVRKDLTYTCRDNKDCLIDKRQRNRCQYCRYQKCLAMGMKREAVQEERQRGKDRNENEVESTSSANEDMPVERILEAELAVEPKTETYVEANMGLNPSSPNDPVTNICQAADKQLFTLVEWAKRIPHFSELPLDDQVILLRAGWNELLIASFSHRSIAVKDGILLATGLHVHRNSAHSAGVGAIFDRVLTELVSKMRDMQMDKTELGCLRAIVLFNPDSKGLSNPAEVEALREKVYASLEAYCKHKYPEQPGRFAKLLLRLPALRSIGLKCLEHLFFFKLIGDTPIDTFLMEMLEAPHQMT
# How it was run: as §1
# [12] = qHTS assay for environmental chemicals that activate the Aryl hydrocarbon Receptor (AhR) signaling pathway (AID 651777); conditions: 1A2-DRE human hepatoma cells, luciferase, 24 h; activation: stronger effect = higher value; also: nearly all actives have a fitted effect of over 15% in size; also: potency is read from the fitted curve at half-maximal effect
# How it was run: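 Concentration–response screening used 1,200 1A2-DRE cells per well, 24 hr compound exposure (37 C, 5% CO2), and One-Glo luminescence as the AhR-driven CYP1A2 reporter signal.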
# [13] = Cell Viability - LYMP2-023 (AID 975); conditions: LYMP2-023 lymphoblastoid cell viability; series mostly up to 92.2 µM
# How it was run: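 LYMP2-023 human lymphoblastoid cells, 2500/well, preincubated 5 hr at 37 C, then compound-treated 24 hr at 37 C in complete medium. CellTiter-Glo luminescence (ATP) after 30 min at room temperature; AC50 from Hill-equation fits; tetraoctylammonium bromide positive control.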
# [14] = Cell Viability - LYMP2-012 (AID 982); conditions: LYMP2-012 lymphoblastoid cell viability qHTS; series mostly up to 92.2 µM
# [15] = Cell Viability - LYMP2-016 (AID 984); conditions: LYMP2-016 lymphoblastoid cell viability, qHTS; series mostly up to 92.2 µM; also: nearly all actives have a fitted effect of over 55% in size
# How it was run: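 Cytotoxicity was scored by luminescent ATP content (CellTiter-Glo) after 24 h compound exposure at 37 C of a human lymphoblastoid line at 2500 cells/well. Concentration-response data were fitted to the Hill equation for AC50.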
# [16] = Cell Viability - LYMP1-002 - Assay at 40 hr (AID 994); conditions: LYMP1-002 lymphoblastoid cell viability; series mostly up to 92.2 µM; also: nearly all actives have a fitted effect of over 60% in size
# How it was run: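 LYMP1-002 human lymphoblastoid cells (2500/well, complete medium) were treated with compounds for 40 hr at 37 C. Intracellular ATP was measured by CellTiter-Glo luminescence, and AC50 values came from Hill-equation fits of concentration-response data; tetraoctylammonium bromide was the positive control.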
# [17] = Cell Viability - LYMP1-003 - Assay at 40 hr (AID 964); conditions: LYMP1-003 lymphoblastoid viability; series mostly up to 92.2 µM; also: nearly all actives have a fitted effect of over 60% in size
# How it was run: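 LYMP1-003 human lymphoblastoid cells, 2500/well, preincubated 5 h at 37 C, then treated with compound for 40 h at 37 C. Intracellular ATP read by CellTiter-Glo luminescence after 30 min at room temperature; AC50 from Hill-equation fits.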
# [18] = Cell Viability - LYMP2-014 (AID 983); conditions: LYMP2-014 lymphoblastoid cells, viability qHTS; series mostly up to 92.2 µM; also: nearly all actives have a fitted effect of over 50% in size
# How it was run: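 LYMP2-014 human lymphoblastoid cells, 2500/well, treated 24 h at 37 C in complete medium; viability by CellTiter-Glo ATP luminescence after 30 min at room temperature. AC50 from Hill fits of qHTS concentration-response; tetraoctylammonium bromide positive control.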
# [19] = Cell Viability - LYMP2-018 (AID 985); conditions: LYMP2-018 lymphoblastoid cells, viability (qHTS); series mostly up to 92.2 µM; also: nearly all actives have a fitted effect of over 50% in size
# How it was run: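 Human lymphoblastoid LYMP2-018 cells, 2500/well, settled 5 hr at 37 C then exposed to compound 24 hr at 37 C; intracellular ATP measured by CellTiter-Glo luminescence. AC50 from Hill-equation concentration-response fits.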
SMILES,Potency [1],Potency [2],Potency [3],Potency [4],Potency [5],Potency [6],Potency [7],Potency [8],Potency [9],max response [10],max response [11],Potency [12],Potency [13],Potency [14],Potency [15],Potency [16],activation [12],Potency [17],Potency [18],Potency [19]
Cc1ccc(O)c(N)c1,> 92 µM (inactive),inactive,79.4 µM (active),50.1 µM (active),inactive,inactive,50.1 µM (active),39.8 µM (active),39.8 µM (active),-2.88%,11.9% (inactive),50.1 µM (active),,,,,,,,
O=[N+]([O-])c1cc(Cl)c(Cl)c(Cl)c1Cl,> 92 µM (inactive),inactive,,,inactive,inactive,,,,11.9%,-21.8% (inactive),,inactive,inactive,inactive,inactive,-0.451% (inactive),,,
Nc1ccc2c(c1)C(=O)c1ccccc1C2=O,,,inactive,,inactive,,inactive,,inactive,-11.8% and -6.92%,7.8% (inactive) and -4.23% (inactive),14.1 µM (active) and 44.7 µM (active),inactive,inactive,inactive,inactive,,inactive,inactive,inactive
